Assay results published in PubChem BioAssay AID925 (National Center for Advancing Translational Sciences (NCATS), 2007).
Where “and” joins values, the source holds several entries; their conditions need not be identical. Identical values can stand only once. The whole screen tested about 65,000 compounds, of which about 40 (0.06%) were called active. The call rests on the fitted dose curve; in most records, active means well fitted activation curve with a large enough effect; inconclusive means small, poorly fitted or top-dose-only effect; inactive means flat fitted curve, though single readings scatter. The list comes from a sample in which actives are over-represented; it also holds similar structures and randomly drawn compounds.

Experiment: qHTS Assay for Modulators of Hemoglobin Beta Chain Splicing; on activation: 0% is about no effect
Conditions: HBB splicing reporter cell assay, EGFP reporter with mutant IVS2-654 intron; Potency: activation; series mostly up to 46.1 µM; activation: at the top concentration
Excerpt: NIH Chemical Genomics Center [NCGC]
NIH Molecular Libraries Screening Centers Network [MLSCN]
PI Name: Dr. Ryszard Kole
Modulation of Alternative Splicing as Therapy
Abnormal splicing is associated with a number of diseases, including cancer and genetic diseases such as cystic fibrosis, muscular dystrophy and beta-thalassemia. Alteration of disease associated splicing patterns provides a promising target for treatment. […] Mutations in the second intron of the beta-globin gene at positions are clinically relevant and cause mis-splicing which results in an out of frame gene product.
EGFP-654 and 705 HeLa Cells as screen system.
HeLa cell lines were stably transfected with a construct in which the EGFP (enhanced green fluorescent protein) cDNA was interrupted by the second intron of the beta-globin gene (IVS2-654). The ISV2 intron contains mutations which cause mis-splicing of EGFP and premature termination of EGFP which results in a nonfluorescent protein product. […] Expression of the transgene was driven by the CMV promoter. We concluded that a low molecular weight compound, which restored correct splicing of intron 2 would also generate functional EGFP protein, resulting in a fluorescent signal. Thus, the HeLa cells that express the EGFP-654 construct can be used for high throughput screening of a chemical library.
NCGC Assay Protocol Summary:
High Throughput Screening. Freshly thawed HeLa EGFP-654 cells were seeded in 5 ul of optimem media (Invitrogen) containing 2 % fetal calf serum (Hyclone) and 1x penicillin/streptomycin (Invitrogen) at a concentration of 500 cells per well in 1536-well plates. Cells were incubated overnight at 37C in 5% CO2. The next day, cells were treated with DMSO, 500 nM antisense ISV2 654 PNA control oligo, or library compound and allowed to grow at 37C in 5% CO2 for 2 days. The PNA oligo blocked the mutation site in the intron and allowed proper (wild type) splicing to occur, resulting in full length EGFP expression and also allowed for optimization of the assay parameters. Plates were read in the Acumen Explorer (TTP Labtech) using 488 nm laser excitation and 500-520 nm emission PMT filter in a 1 x […] capture mode. Fluorescnet Fluorescent objects ranging in size from […] were measured and the total peak GFP intensity for each well was used for data analysis.
Keywords: Thalassemia, beta-thalassemia, beta-globin, EGFP, ISV2 654, ISV2 705, SSO, PNA, antisense, splicing, MLSMR, MLSCN, NIH Roadmap, qHTS, NCGC
Potency means the concentration at half of the fitted maximal effect.

activation, inactive:
CCN1C(=O)c2cccc3c(N)ccc1c23 -0.679%
Cc1cc(C(=O)O)ccc1[N+](=O)[O-] 0.443%
N#Cc1cccc(-c2ccc3ncnc(NCc4cccs4)c3c2)c1 -0.857%
CC1=C(C(=O)OCc2ccccc2)C(c2ccc(C(F)(F)F)cc2)NC(=O)N1CCCCCC(=O)O (centres undefined) -0.181%
Oc1c(Br)cc(CN(Cc2cc(Br)c(O)c(Br)c2)C2CCCCC2)cc1Br 1.47% [at 9.22 µM, normalised to 500 nM splice-correcting PNA]
O=C(Cl)c1ccc([N+](=O)[O-])cc1 -0.798%
NCC(=O)[C@@H](O)[C@H](O)[C@H](O)CO 0.718% [at 9.22 µM, normalised to 500 nM splice-correcting PNA]
Cc1cccc(C(=O)O)c1 -0.218%
CC[C@H](c1ccccc1)c1cc(C(C)(C)C)cc(C(C)(C)C)c1O -0.113% [at 9.22 µM, normalised to 500 nM splice-correcting PNA]
COc1ccc(CNc2ncnc3ccc(-c4cccnc4)cc23)c(OC)c1 -0.216%
COc1cccc([C@H]2Oc3ccc(OC)cc3/C(=N\OCC[C@@H]3C=C[C@H](OC(C)=O)[C@H](COC(C)=O)O3)[C@@H]2O)c1 -1.11% [at 9.22 µM, normalised to 500 nM splice-correcting PNA]
BrC1C(Br)C(Br)C(Br)C(Br)C1Br (centres undefined)
CS(=O)(=O)N1CCC2(CC1)CN(c1ccncc1)C2 3.52%
Cc1c(NC(=O)c2cccnc2)c(=O)n(-c2ccccc2)n1C -1.86% [at 20.6 µM, normalised to 500 nM splice-correcting PNA]
CN1C(=O)C[C@H](c2ccccc2)C1=O 0.654% [at 20.6 µM, normalised to 500 nM splice-correcting PNA]
Cc1[nH]c(N)nc(=S)c1CCCNc1ccccc1 0.0064% [at 9.22 µM, normalised to 500 nM splice-correcting PNA]
CC(=O)OCC1OC(C#CCCCc2ccccc2)C=CC1OC(C)=O (centres undefined) -0.748% [at 9.22 µM, normalised to 500 nM splice-correcting PNA] and 1.62% [at 9.22 µM, normalised to 500 nM splice-correcting PNA]
COc1cccc(Cn2c(=O)cnc3cncnc32)c1 4.4%
C[N+]1(CCN=C=NC2CCCCC2)CCOCC1 6.02% [at 9.22 µM, normalised to 500 nM splice-correcting PNA]
O=C(Nc1cccc(F)c1)N1CC2(CCN(C(=O)c3cnccn3)CC2)C1 -0.736%
N#Cc1ccccc1-c1ccc2ncnc(NCc3cccnc3)c2c1 -2.1%
COC(=O)C1(C)C=CC2(CCCCC2)N1C(C)=O (centres undefined) -0.264%
O=C(O)c1nccnc1C(=O)Nc1ccc(Br)cn1 -1.21%
CCn1ccnc1C[C@@H]1COc2ccccc2O1 1.64%
CC/C=C/C/C=C/C/C=C/CCCCCCCC(=O)OCC 0.885%
COC(=O)c1ccc(C(NC(=O)OCc2ccccc2)/C(C)=C/[C@@H](C)C(=O)NCc2cc(C)on2)cc1 (some centres undefined) 0.55%
Cc1c(O)c(Br)c(C)c(O)c1Br (tested in a mixture with another compound) 3.36% [at 9.22 µM, normalised to 500 nM splice-correcting PNA]
O=C(O)[C@H](CCc1ccccn1)c1ccccc1 1.34% [at 9.22 µM, normalised to 500 nM splice-correcting PNA]
COCCn1c(=O)c(-c2cc(F)cc(F)c2)nc2cnc(N3CCNCC3)nc21 -0.701%
Cc1noc(C)c1-c1nc(Nc2ccccc2)c2ccccc2n1 -0.209%
CN(C)c1cc2c(Nc3ccc4c(cnn4Cc4ccccc4)c3)ncnc2cn1 0.878%
COC(=O)[C@@]1(Cc2ccc(F)cc2)[C@H]2c3cc(C(=O)N4CCCC4)n(C[C@H](O)CO)c3C[C@H]2CN1C(=O)c1ccccc1 -0.241%
O=C(O)CC(C(=O)O)C(CC(=O)O)C(=O)O (centres undefined) 1.17%
O=C1OCCC=C1[C@@H](O)CCc1ccccc1 3.64% [at 9.22 µM, normalised to 500 nM splice-correcting PNA]
O=C(O)/C(=C/c1c(C(=O)O)[nH]c2cc(Cl)cc(Cl)c12)c1ccccc1 -0.728%
CC(=O)Oc1ccccc1C(=O)Nc1ncc([N+](=O)[O-])s1 -1.69%
CO[C@H]1COC(=O)CCC[C@@H](C)[C@H](OC)COC(=O)[C@@H](C)NC(=O)C/C=C\[C@@H]1C 1.62% [at 9.22 µM, normalised to 500 nM splice-correcting PNA]
CC(C)[C@@H](OCc1ccccc1)[C@H](C)/C=N\OC[C@@H](C)[C@H](OCc1ccccc1)C(C)C 4.09% [at 9.22 µM, normalised to 500 nM splice-correcting PNA]
CC(C)(C)[Si](OCC[C@@H]1C[C@@]1(C)[C@@H](NP(=O)(c1ccccc1)c1ccccc1)c1ccccc1)(c1ccccc1)c1ccccc1 -1.23%
COC(=O)[C@@H]1CC[C@H](C)[C@@H](c2ccc(C)cc2)N1C(=O)c1ccc(/C=N\OC[C@@H](O)COCc2ccco2)cc1 -0.0134% [at 9.22 µM, normalised to 500 nM splice-correcting PNA]
O=C(c1cccc(F)c1)N1CCC2(CCCN(Cc3ccncc3)C2)CC1 0.183%
COc1cc([C@H]2c3cc4c(cc3[C@@H](O[C@@H]3O[C@H]5CO[C@@H](C)O[C@]5(O)C[C@H]3O)[C@@H]3COC(=O)[C@H]23)OCO4)cc(OC)c1O 0.795%
COC(=O)[C@@]1(Cc2ccc(OC)cc2)[C@H]2c3cc(C(=O)N4CCCC4)n(Cc4ccc(OC(F)(F)F)cc4)c3C[C@H]2CN1C(=O)c1ccccc1 0.6%
COc1cccc(-c2cc(NCCc3c[nH]c4ccc(OC)cc34)ncn2)c1 -0.561%
CO[C@H]1COC(=O)C/C=C\[C@H](C)COC(=O)[C@@H](OCc2ccccc2)/C=C\[C@@H]1C 1.62% [at 9.22 µM, normalised to 500 nM splice-correcting PNA]
COC(=O)[C@@]1(C)C=C[C@@H](Cc2ccccc2)N1C(C)=O -0.493%
CN(C)C(=O)c1ccc(-c2cncnc2NC2CCNCC2)cc1 -0.451%
COc1ccc(-c2nc3cnc(Oc4ccccc4)nc3n(Cc3cccs3)c2=O)cc1 0.4%
COc1ccc(COC(=O)N/N=C2/C[C@@H](O)[C@@H](O)[C@@H]3[C@@H]4C(=O)N([C@@H](C)c5ccccc5)C(=O)[C@H]4CC[C@@H]23)cc1 0.743% [at 9.22 µM, normalised to 500 nM splice-correcting PNA]
CC(=O)OCC1OC(C#Cc2ccccc2Cl)C=CC1OC(C)=O (centres undefined) 2.13% [at 9.22 µM, normalised to 500 nM splice-correcting PNA]
C[C@]1(O)CC[C@H]2[C@H]3CC=C4N5CCN=C5CC[C@@]4(C)[C@H]3CC[C@@]21C -0.0515% [at 9.22 µM, normalised to 500 nM splice-correcting PNA]
COc1ccc2[nH]cc(CCNc3nc(-c4cccc(NS(C)(=O)=O)c4)nc4ccccc34)c2c1 -1.42%
Oc1ccc(O)c2c(O)cccc12 -0.446%
S=c1[nH]nc(SCc2ccccc2Cl)c2[nH]cnc12 3.49% [at 9.22 µM, normalised to 500 nM splice-correcting PNA]
O=C(c1ccco1)N1CCC2(CC1)CCN(c1ncccn1)CC2 6.14%
COc1ccc(/C=C/NC(=O)Cc2ccc(OC)c(OC)c2)cc1 1.47% [at 9.22 µM, normalised to 500 nM splice-correcting PNA] and 0.37% [at 9.22 µM, normalised to 500 nM splice-correcting PNA]
COC(=O)[C@@]1(Cc2ccccc2)[C@H]2c3cc(C(=O)N(C)C)n(CCSCCO)c3C[C@H]2CN1C(=O)c1ccccc1 -0.366%
CC(=O)OCC(COC(C)=O)OC(C)=O 1.19%
CC(C)(C)c1ccc(OC2C=CC(C#Cc3ccccc3)OC2CO)cc1 (centres undefined) -0.074% [at 9.22 µM, normalised to 500 nM splice-correcting PNA]
CCCCC/C=C/C=C/C=O 1.32%
O=C(O)CCCCC(=O)O -0.164%
CCNc1ncc2nc(CCc3ccccc3)c(=O)n(-c3ccc(OC)cc3)c2n1 9.49%
O=C(c1ccco1)N1CCC[C@@]2(CCN(Cc3nccs3)C2)C1 0.678%
CS(=O)(=O)N1CCC[C@@]2(CCN(c3ccncc3)C2)C1 0.825%
NC1(C(=O)OCc2ccccc2)CCCC1 1.82% [at 9.22 µM, normalised to 500 nM splice-correcting PNA]
CCCn1c(-c2ccc(F)cc2)nc2c(NC3CCN(Cc4ccccc4)C3)nc(C)nc21 (centres undefined) -0.408%
O=C(c1cnccn1)N1CCC2(CCN(Cc3cc(C(F)(F)F)cc(C(F)(F)F)c3)CC2)CC1 -0.133%
CCCCCCN(C(=O)CCCCCN1C(=O)NC(c2ccc(C(F)(F)F)cc2)C(C(=O)OCc2ccccc2)=C1C)C(C(=O)NCCCC)c1ccc(OCC(=O)OC)c(C(=O)OC)c1 (centres undefined) -0.619%
COc1ccccc1-c1cc(NCc2cccs2)ncn1 0.429%
CCC[C@@H]1C[C@@]1(CCC)C(NS(=O)(=O)c1cccc2cccnc12)c1ccc(Cl)cc1 (some centres undefined) 1.95%
O=C1C[C@@H](O)[C@@H](O)[C@H]2[C@@H]3C(=O)N(Cc4ccc5c(c4)OCO5)C(=O)[C@@H]3CC[C@H]12 3.01% [at 9.22 µM, normalised to 500 nM splice-correcting PNA] and 2.86% [at 9.22 µM, normalised to 500 nM splice-correcting PNA]
Cc1cc(Cl)ccc1OCC(=O)Oc1c(Cl)c(Cl)c(Cl)c(Cl)c1Cl 0.153% [at 9.22 µM, normalised to 500 nM splice-correcting PNA]
C[C@H]1O[C@@H](CC(=O)O)Cc2c1c(O)c1c(O)cc(-c3cc(=O)c4c(=O)c5c(c(=O)c=4c3=O)C[C@H](CC(=O)O)O[C@@H]5C)c(O)c1c2O 4.76% [at 9.22 µM, normalised to 500 nM splice-correcting PNA]

Potency, active:
Nc1ccc2c3c(cccc13)C(=O)NC2=O 31.6 µM
